Screening results: PubChem, several laboratories
Compounds with a hit are over-represented: about 4.3% of the library has one in this group of screens.
Anthrax LF inh2 = Bacillus anthracis LF protease inhibitors, primary screen, biochemical, multiplex microsphere, MLPCN library | Lethal factor (Bacillus anthracis), P15917 | actives 0.12% (n = 360,000) | inhibition, % at 10 µM | multiplex microsphere protease cleavage assay; also: plate controls were buffer without enzyme for full effect and enzyme alone for no effect
PfHsp40 yeast = rescue of yeast from PfHsp40 toxicity, primary screen, S. cerevisiae, ATP luminescence. S. cerevisiae expressing PfHsp40, growth rescue. actives 0.68% (n = 340,000). growth rescue, % at 12.5 µM; in the data active = growth rescue above about 28%, passing the limit was not always enough; inconclusive = no clear call, values can overlap the other calls;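 also: yeast W303a lacking pdr1 and pdr3 grown in galactose medium; growth measured after three days at 30 °C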
MazEF act = activators of E. coli MazEF toxin-antitoxin RNase, primary screen, biochemical, fluorescence, uHTS; FAM/BHQ RNA-DNA oligo cleavage fluorescence, 5 h; activation, % at 20 µM; actives 0.32% (n = 350,000); in the data active = activation above about 50%
Target sequence (P0AE70 whole entry, looked up): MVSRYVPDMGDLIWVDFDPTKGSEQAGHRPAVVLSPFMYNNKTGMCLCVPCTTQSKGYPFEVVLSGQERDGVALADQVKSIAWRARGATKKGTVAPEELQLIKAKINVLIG
Bead autofluor = flagged as autofluorescent in microsphere protease counterscreen | actives 3.1% (n = 360,000) | AID 624483 | compound autofluorescence counterscreen, microsphere flow cytometry; stronger effect = higher value | fluorescence intensity (concentration not given with the values); in the data active = fluorescence intensity above about 16000; inconclusive = no clear call, values can overlap the other calls
BoNT-F LC inh = BoNT/F light chain protease inhibitors, primary screen, biochemical, flow cytometry, MLPCN library. Multiplex microsphere protease cleavage assay. Botulinum neurotoxin type F light chain protease (Clostridium botulinum). actives 0.22% (n = 360,000). AID 588497, 2011. inhibition, % at 10 µM; in the data active = inhibition above about 35%, passing the limit was not always enough; inconclusive = no clear call, values can overlap the other calls; also: plate controls were buffer without enzyme for full effect and enzyme alone for no effect
BoNT A protease = BoNT/A light chain protease inhibitors, primary screen, biochemical, flow cytometry, MLPCN library; Botulinum neurotoxin type A light chain protease (Clostridium botulinum A str. ATCC 3502); multiplex microsphere protease substrate cleavage; inhibition, % at 10 µM; actives 0.17% (n = 360,000); AID 588499, 2011; also: plate controls were buffer without enzyme for full effect and enzyme alone for no effect
* marks the source's active call; other numbers are inactive results; ? = inconclusive; . = no result given; + = active, no number; ! = not confirmed by another sample. Rule as the data show it, unless noted: active = inhibition above about 30%; inconclusive = no clear call, values can overlap the other calls; inactive = below that.

SMILES	Anthrax LF inh2	PfHsp40 yeast	MazEF act	Bead autofluor	BoNT-F LC inh	BoNT A protease
O=C(Nc1ccc2c(c1)nc1n2CCSC1)c1ccccc1	5.2	0.5	-4.1	21018*	0.5	0.5
CCn1c(SCC(=O)Nc2ccccc2OC)nnc1-c1cnccn1	-3.9	0.0	6.6	16989*	-1.5	-1.3
COCC(=O)N1CCC2CC1c1cc(Cl)ccc12 (stereo unspecified)	0.4	-0.7	-1.5	3742	-5.0	-0.2
CCCCN1C(=O)/C(=C2/Sc3ccc(OC)cc3N2CC)SC1=S	-6.5	-1.5	71.1*	4339	?	2.4
CCN1/C(=N\N)c2cccc3cccc1c23	-9.6	-0.2	9.4	3325	-54.6	39.3*
COc1cccc(C(=O)N2CCN(Cc3ccccn3)CC2)c1	-11.6	-1.6	4.0	3733	14.4	1.2
Cc1cc(Nc2ccc(Cl)cc2)nc(N)n1	-3.6	1.9	3.3	21661*	0.4	1.2
O=C(O)[C@H](Cc1ccccc1)NC(=O)N1CCN(c2ccc(F)cc2)CC1	-4.1	0.9	-11.8	4048	-3.8	-0.3
CC(C)OC(=O)CSc1nnc(-c2ccc(C(C)(C)C)cc2)n1N	-0.9	-0.7	3.8	?	-23.0	2.5
Cc1ccc(N=Nc2ccc(O)cc2)c(Br)c1	25.1	200.8*	8.3	2679	?	1.0
Cc1cc(C(=O)NC(Cc2ccccc2)C(=O)O)c(C)o1 (stereo unspecified)	-0.2	-0.2	0.0	3364	-4.0	-0.8
Cc1cc(C(=O)Nc2nc3c(s2)CCCC3)no1	-6.6	0.8	-6.7	23398*	-1.6	0.2
Cc1ccc(S(=O)(=O)NCCCCCC(=O)NC(C)(C)CO)cc1	0.9	51.1*	-1.5	2658	-2.1	0.2
COc1ccc(C(=O)OCc2csc(C)n2)c(O)c1	-0.1	-1.1	-4.8	3084	2.3	0.3
CCC1(c2ccc(F)cc2)NC(=O)N(CC(=O)NC2CCCCCC2)C1=O (stereo unspecified)	4.8	-0.9	-0.6	5884	-5.6	0.6
O=C1CC(=O)N(c2cccc(Br)c2)C(=O)N1	-7.7	-0.9	-27.8	3790	8.7	-2.1
COc1ccc(C(=O)N(CN2CCCC2=O)c2ccccc2OC)cc1OC	0.1	-0.4	1.9	23117*	-2.2	-1.5
O=C(O)c1cccc(-c2ccc(/C=c3/sc4nc5ccccc5n4c3=O)o2)c1	-3.0	1.4	580.8*	4651	-6.5	0.4
CC(C(=O)NCCc1ccccc1)N1c2cccc3cccc(c23)S1(=O)=O (stereo unspecified)	2.3	1.1	6.7	4673	6.5	3.2
COc1cccc(N2CCN(C(=O)c3[nH]c(C)c(C(C)=O)c3C)CC2)c1	-1.5	0.1	-0.5	4014	-2.8	-0.6
CCNc1nc(Oc2ccc(C(=O)OC)cc2)nc(SC)n1	-13.4	3.1	0.3	22097*	-0.9	0.0
O=c1c(-c2nc3ccccc3s2)cccn1Cc1ccccc1	5.6	-1.0	7.6	22734*	1.1	?
Cc1ccccc1N(CC(=O)NC1CCCC1)C(=O)CS(=O)CC(=O)Nc1ccc2c(c1)OCO2 (stereo unspecified)	1.3	0.0	-1.1	20092*	1.8	1.9
COc1cc2cc(C(c3nnnn3C(C)(C)C)N3CCc4ccccc4C3)c(=O)[nH]c2cc1OC (stereo unspecified)	-1.0	-0.7	0.8	6554	-0.9	1.6
CCN1C(=O)[C@H]2[C@@H](c3ccc(C)cc3)N3C(=O)N(c4ccc(C)cc4)C(=O)[C@@]3(CC)[C@H]2C1=O	1.9	-2.3	4.0	3954	-9.0	0.0
SMILES	Anthrax LF inh2	PfHsp40 yeast	MazEF act	Bead autofluor	BoNT-F LC inh	BoNT A protease
COc1ccc(NC(=O)c2cccc(N3C(=O)c4ccc(C(=O)Nc5ccc(OC)c(O)c5)cc4C3=O)c2)cc1O	-4.6	2.3	12.7	5815	-2.6	-0.8
Cc1cccc(NC(=O)c2sc3nc(-c4ccc(F)cc4)cn3c2C)n1	-0.8	0.2	-56.1	19776*	1.4	?
CC1=CC(c2ccccc2)n2nc(NS(=O)(=O)c3ccc(C)cc3)nc2N1 (stereo unspecified)	-0.9	-0.7	3.7	9844	5.6	0.2
COC(=O)CNC(=O)COc1ccccc1	1.5	0.0	-5.6	2518	1.3	0.0
COc1ccc2[nH]c3c(c2c1)CCN1C(=O)C(CC(=O)NCCc2ccccn2)C[C@H](C(=O)N2CCOCC2)[C@@]31CCC1CCCC1 (stereo partly specified)	10.2	0.4	1.4	2893	-4.3	-0.1
Cc1ccc(NC(=O)NCCCN2CCCC2=O)cc1	-1.5	-0.2	-0.6	22287*	1.2	2.3
Cc1cc(C)cc(-n2nc(C)cc2N)c1	-0.4	0.4	6.4	16680*	-0.2	?
Cc1ccccc1Nc1nc(N)nc(COC(=O)c2ccc([N+](=O)[O-])o2)n1	-5.3	-2.1	9.8	3994	-7.8	-0.1
c1ccc2c(CN3CCCCCCC3)c[nH]c2c1	-2.7	-0.2	0.7	17395*	-5.1	-1.7
C/C(N)=C(/C#N)C(=O)CSc1nnc(Nc2cccc(C)c2)s1	-0.2	-0.8	-13.5	17498*!	-0.4	-0.2
O=C(O)CCC(=O)Nc1ccc(Br)cc1C(=O)c1ccc(Cl)cc1	-7.7	-2.0	-1.9	3382	-4.8	-1.4
O=C(c1cc(Cl)cc(Cl)c1)N1CCOCC1	0.5	-1.0	-3.0	20304*	2.0	1.1
CCC(=NCc1cccnc1)c1c(O)n(Cc2ccccc2)c(=O)[nH]c1=O	-0.8	-0.4	-7.2	19069*	1.8	2.7
O=C(/C=C/c1ccccc1)NNC(=O)C1CC1	-3.6	0.9	-2.2	21872*	4.1	4.0
COc1ccc(C(=O)/C(C#N)=N/Nc2ccc([N+](=O)[O-])cc2)cc1	2.0	0.7	2.7	6602	-11.9	-3.7
Cc1ccc(-c2nnc(SCC(=O)O)n2N)cc1	-0.1	0.3	0.6	22439*	-0.9	?
COc1cccc(OC)c1-c1nn2c(-c3ccccc3Cl)nnc2s1	0.2	0.7	4.4	21844*	1.7	0.3
CCOC(=O)c1oc2cccc(O)c2c1CN(Cc1ccccc1)C(C)=O	0.6	0.7	6.4	20279*	-0.5	?
S=C1CSc2ccccc2N1	-7.5	0.8	2.0	3215	-3.6	-0.5
Cc1cc2c(s1)NC(=O)CN=C2c1cccs1	-0.6	-0.2	4.5	19677*	-0.1	?
COc1ccc(NC(=O)Cn2cccc2)cc1Cl	-1.6	0.3	5.2	22292*	0.8	2.1
CCOc1ccc(C(=O)NCC(=O)N2CCN(c3ccccc3O)CC2)cc1	-4.3	-0.5	9.9	5981	3.8	-1.3
O=Nc1c(O)c2ccccc2c2ccccc12	-2.8	24.1	7.5	4370	-14.3	-0.6
